# In PubChem BioAssay AID1159580 (chemical genetic matrix, 2015):
# About 2,000 (36%) of roughly 5,500 compounds were called active. Another 18% or so got no clear call; they are omitted. The list shows a part of the results. Values without a mark were called inactive. No stated cut-off is given here; in the data, active means normalized growth mostly below about 0.91 (no sharp cut-off); inconclusive means no clear call, values can overlap the other calls; inactive means mostly above about 0.92.
# Test: chemical genetic growth profiling, strain panel (AID 1159580);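 further: tested at 20 µM; growth read once vehicle control cultures reached saturation at 30 °C; 1 = growth at the plate median or of vehicle wells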
# Details: growth OD
structure (smiles),measurement,setting,value
CC[C@@]1(O)C(=O)OCc2c1cc1n(c2=O)Cc2cc3ccccc3nc2-1,normalized growth,"S. cerevisiae deletion strains, locus YJR066W, strain TOR1, stronger effect = lower value",0.665 (active)
same,normalized growth,"S. cerevisiae deletion strains, locus YJR075W, strain HOC1, stronger effect = lower value",0.88
same,normalized growth,"S. cerevisiae deletion strains, locus YKL009W, strain mrt4, stronger effect = lower value",0.936
same,normalized growth,"S. cerevisiae deletion strains, locus YKL068W, stronger effect = lower value",0.951
same,normalized growth,"S. cerevisiae deletion strains, locus YKL085W, strain MDH1 (second series), stronger effect = lower value",0.796 (active)
same,normalized growth,"S. cerevisiae deletion strains, locus YKL085W, strain MDH1, stronger effect = lower value",0.796 (active)
same,normalized growth,"S. cerevisiae deletion strains, locus YKL160W, strain elf1, stronger effect = lower value",0.965
same,normalized growth,"S. cerevisiae deletion strains, locus YKL190W, strain CNB1, stronger effect = lower value",0.948
same,normalized growth,"S. cerevisiae deletion strains, locus YKR001C, strain vps1, stronger effect = lower value",0.549 (active)
same,normalized growth,"S. cerevisiae deletion strains, locus YKR026C, strain gcn3, stronger effect = lower value",0.919 (active)
same,normalized growth,"S. cerevisiae deletion strains, locus YKR091W, strain srl3, stronger effect = lower value",0.914 (active)
same,normalized growth,"S. cerevisiae deletion strains, locus YLL001W, strain dnm1, stronger effect = lower value",0.831 (active)
same,normalized growth,"S. cerevisiae deletion strains, locus YLL026W, stronger effect = lower value",0.727 (active)
same,normalized growth,"S. cerevisiae deletion strains, locus YLL041C, strain sdh2, stronger effect = lower value",0.924 (active)
same,normalized growth,"S. cerevisiae deletion strains, locus YLR027C, strain aat2, stronger effect = lower value",0.653 (active)
same,normalized growth,"S. cerevisiae deletion strains, locus YLR039C, strain RIC1, stronger effect = lower value",0.692
same,normalized growth,"S. cerevisiae deletion strains, locus YLR058C, strain SHM2, stronger effect = lower value",0.881 (active)
same,normalized growth,"S. cerevisiae deletion strains, locus YLR102C, strain apc9, stronger effect = lower value",0.913 (active)
same,normalized growth,"S. cerevisiae deletion strains, locus YLR113W, strain HOG1, stronger effect = lower value",0.711 (active)
same,normalized growth,"S. cerevisiae deletion strains, locus YLR221C, strain rsa3, stronger effect = lower value",0.693 (active)
same,normalized growth,"S. cerevisiae deletion strains, locus YLR258W, strain gsy2, stronger effect = lower value",0.78 (active)
same,normalized growth,"S. cerevisiae deletion strains, locus YLR262C, strain YPT6 (second series), stronger effect = lower value",0.484 (active)
same,normalized growth,"S. cerevisiae deletion strains, locus YLR262C, strain YPT6, stronger effect = lower value",0.662
same,normalized growth,"S. cerevisiae deletion strains, locus YLR268W, strain sec22, stronger effect = lower value",0.63 (active)
same,normalized growth,"S. cerevisiae deletion strains, locus YLR320W, strain mms22, stronger effect = lower value",0.108 (active)
same,normalized growth,"S. cerevisiae deletion strains, locus YLR330W, strain CHS5, stronger effect = lower value",0.893 (active)
same,normalized growth,"S. cerevisiae deletion strains, locus YLR342W, strain FKS1 (second series), stronger effect = lower value",0.732 (active)
same,normalized growth,"S. cerevisiae deletion strains, locus YLR342W, strain FKS1, stronger effect = lower value",0.647 (active)
same,normalized growth,"S. cerevisiae deletion strains, locus YLR357W, strain rsc2, stronger effect = lower value",1
same,normalized growth,"S. cerevisiae deletion strains, locus YLR370C, strain arc18, stronger effect = lower value",0.832 (active)
same,normalized growth,"S. cerevisiae deletion strains, locus YLR371W, strain rom2, stronger effect = lower value",0.929
same,normalized growth,"S. cerevisiae deletion strains, locus YLR384C, strain iki3, stronger effect = lower value",0.96
same,normalized growth,"S. cerevisiae deletion strains, locus YLR418C, strain cdc73, stronger effect = lower value",0.857
same,normalized growth,"S. cerevisiae deletion strains, locus YML016C, strain PPZ1, stronger effect = lower value",0.998
same,normalized growth,"S. cerevisiae deletion strains, locus YML032C, strain rad52, stronger effect = lower value",0.0917 (active)
same,normalized growth,"S. cerevisiae deletion strains, locus YML120C, strain ndi1, stronger effect = lower value",0.868 (active)
same,normalized growth,"S. cerevisiae deletion strains, locus YML124C, strain tub3, stronger effect = lower value",0.903 (active)
same,normalized growth,"S. cerevisiae deletion strains, locus YMR058W, strain fet3, stronger effect = lower value",0.705 (active)
same,normalized growth,"S. cerevisiae deletion strains, locus YMR078C, strain ctf18, stronger effect = lower value",0.111 (active)
same,normalized growth,"S. cerevisiae deletion strains, locus YMR125W, strain sto1, stronger effect = lower value",0.856 (active)
same,normalized growth,"S. cerevisiae deletion strains, locus YMR129W, stronger effect = lower value",0.893 (active)
same,normalized growth,"S. cerevisiae deletion strains, locus YMR205C, strain PFK2, stronger effect = lower value",0.798 (active)
same,normalized growth,"S. cerevisiae deletion strains, locus YMR223W, strain ubp8, stronger effect = lower value",0.671 (active)
same,normalized growth,"S. cerevisiae deletion strains, locus YMR231W, strain pep5, stronger effect = lower value",0.268 (active)
same,normalized growth,"S. cerevisiae deletion strains, locus YMR263W, strain SAP30, stronger effect = lower value",0.847 (active)
same,normalized growth,"S. cerevisiae deletion strains, locus YMR307W, strain GAS1, stronger effect = lower value",0.461 (active)
same,normalized growth,"S. cerevisiae deletion strains, locus YNL067W, strain RPL9B, stronger effect = lower value",0.781 (active)
same,normalized growth,"S. cerevisiae deletion strains, locus YNL071W, strain lat1, stronger effect = lower value",0.744 (active)
same,normalized growth,"S. cerevisiae deletion strains, locus YNL128W, strain TEP1, stronger effect = lower value",0.937
same,normalized growth,"S. cerevisiae deletion strains, locus YNL153C, strain GIM3, stronger effect = lower value",0.892
same,normalized growth,"S. cerevisiae deletion strains, locus YNL183C, strain NPR1, stronger effect = lower value",0.643 (active)
same,normalized growth,"S. cerevisiae deletion strains, locus YNL209W, strain ssb2, stronger effect = lower value",0.87 (active)
same,normalized growth,"S. cerevisiae deletion strains, locus YNL233W, strain BNI4, stronger effect = lower value",0.804 (active)
same,normalized growth,"S. cerevisiae deletion strains, locus YNL248C, strain rpa49, stronger effect = lower value",0.679 (active)
same,normalized growth,"S. cerevisiae deletion strains, locus YNL250W, strain rad50, stronger effect = lower value",0.152 (active)
same,normalized growth,"S. cerevisiae deletion strains, locus YNL271C, strain bni1, stronger effect = lower value",0.814 (active)
same,normalized growth,"S. cerevisiae deletion strains, locus YNL298W, strain CLA4, stronger effect = lower value",0.74 (active)
same,normalized growth,"S. cerevisiae deletion strains, locus YNL307C, strain MCK1, stronger effect = lower value",0.505 (active)
same,normalized growth,"S. cerevisiae deletion strains, locus YNL322C, strain KRE1 (second series), stronger effect = lower value",0.465 (active)
same,normalized growth,"S. cerevisiae deletion strains, locus YNR049C, strain mso1, stronger effect = lower value",0.947
same,normalized growth,"S. cerevisiae deletion strains, locus YNR052C, strain pop2, stronger effect = lower value",0.207 (active)
same,normalized growth,"S. cerevisiae deletion strains, locus YOL006C, strain TOP1, stronger effect = lower value",0.971
same,normalized growth,"S. cerevisiae deletion strains, locus YOL012C, strain htz1",0.487
same,normalized growth,"S. cerevisiae deletion strains, locus YOL147C, strain pex11, stronger effect = lower value",0.807 (active)
same,normalized growth,"S. cerevisiae deletion strains, locus YOR001W, strain rrp6, stronger effect = lower value",0.847 (active)
same,normalized growth,"S. cerevisiae deletion strains, locus YOR061W, strain CKA2, stronger effect = lower value",0.912
same,normalized growth,"S. cerevisiae deletion strains, locus YOR069W, strain VPS5, stronger effect = lower value",0.883 (active)
same,normalized growth,"S. cerevisiae deletion strains, locus YOR070C, strain gyp1, stronger effect = lower value",0.739 (active)
same,normalized growth,"S. cerevisiae deletion strains, locus YOR080W, strain dia2, stronger effect = lower value",0.543 (active)
same,normalized growth,"S. cerevisiae deletion strains, locus YOR083W, strain WHI5, stronger effect = lower value",0.814 (active)
same,normalized growth,"S. cerevisiae deletion strains, locus YOR106W, strain vam3, stronger effect = lower value",0.366 (active)
same,normalized growth,"S. cerevisiae deletion strains, locus YOR136W, strain idh2, stronger effect = lower value",0.915 (active)
same,normalized growth,"S. cerevisiae deletion strains, locus YOR144C, strain elg1, stronger effect = lower value",0.542 (active)
same,normalized growth,"S. cerevisiae deletion strains, locus YOR184W, strain ser1, stronger effect = lower value",0.67 (active)
same,normalized growth,"S. cerevisiae deletion strains, locus YOR231W, strain MKK1, stronger effect = lower value",0.78 (active)
same,normalized growth,"S. cerevisiae deletion strains, locus YOR265W, strain rbl2, stronger effect = lower value",0.796 (active)
same,normalized growth,"S. cerevisiae deletion strains, locus YOR270C, strain vph1, stronger effect = lower value",0.576 (active)
same,normalized growth,"S. cerevisiae deletion strains, locus YOR290C, strain snf2, stronger effect = lower value",0.746 (active)
same,normalized growth,"S. cerevisiae deletion strains, locus YOR316C, strain cot1, stronger effect = lower value",0.942
same,normalized growth,"S. cerevisiae deletion strains, locus YPL051W, strain arl3, stronger effect = lower value",0.828 (active)
same,normalized growth,"S. cerevisiae deletion strains, locus YPL078C, strain atp4, stronger effect = lower value",0.868 (active)
same,normalized growth,"S. cerevisiae deletion strains, locus YPL106C, strain sse1, stronger effect = lower value",0.879
same,normalized growth,"S. cerevisiae deletion strains, locus YPL240C, strain hsp82, stronger effect = lower value",0.857 (active)
same,normalized growth,"S. cerevisiae deletion strains, locus YPL256C, strain CLN2, stronger effect = lower value",0.784 (active)
same,normalized growth,"S. cerevisiae deletion strains, locus YPR119W, strain clb2, stronger effect = lower value",0.893 (active)
same,normalized growth,"S. cerevisiae deletion strains, locus YPR141C, strain kar3, stronger effect = lower value",0.836 (active)
same,normalized growth,"S. cerevisiae deletion strains, locus YPR163C, strain tif3, stronger effect = lower value",0.276 (active)
same,normalized growth,"S. cerevisiae deletion strains, locus YPR167C, strain met16, stronger effect = lower value",0.795 (active)
same,normalized growth,"S. cerevisiae deletion strains, strain wtn01, stronger effect = lower value",0.739 (active)
same,normalized growth,"S. cerevisiae strains, strain wild type, stronger effect = lower value",0.892 (active)
